The results in this text go back to PubChem BioAssay (NCATS).

Assay [1] in a line: qHTS to identify inhibitors of the type 1 interferon - major histocompatibility complex class I in skeletal muscle: primary screen against the NCATS Mechanism Interrogation Plate v5.0 (MIPE) Libary (AID 1347411). Also: nearly all actives have a fitted effect of over 65% in size. Also: potency is read from the fitted curve at half-maximal effect.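 As to activity change, negative = inhibition: plate controls were vehicle for no effect and reference inhibitor for full effect.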 An outline of the steps: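 HLA-B HiBit myoblasts, dexamethasone-free medium + 4 ng/ml IFN-b, 24 h compound, 11-pt 1:3 from 46 uM final. Readout: Nano-Glo HiBiT lytic luminescence after 10 min lysis, RT.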
(In general: In qHTS, concentration-response curves come from the screen itself.)

Assay [2] in a line: Primary qHTS for inhibitors of nuclear receptor binding SET domain protein 2 (NSD2) in an isogenic RCH-ACV NSD2 p.E1099K mutant (9B) (AID 1645876). Also: nearly all actives have a fitted effect of over 70% in size. Also: potency is read from the fitted curve at half-maximal effect.
The nature of assay [3]: Primary qHTS for inhibitors of nuclear receptor binding SET domain protein 2 (NSD2) in an RCH-ACV wild type WT cells (2C) (AID 1645877). Also: nearly all actives have a fitted effect of over 70% in size. Also: potency is read from the fitted curve at half-maximal effect.
Assay [4] in a line: NCATS anti-infectives library activity on HEK293 viability as a counter-qHTS vs the C. elegans viability qHTS (AID 1745854). Also: % is scaled to controls: 0 for no effect and ±100 for the full control effect. A digest of the protocol:
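CellTiter-Glo luminescence, read on a CCD imager, scored viability of HEK293 cells after 24 hr compound exposure at 37C. Library tested in several concentrations, 1:5 steps, up to 41.7 uM; digitonin served as control.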

The target of assay [5] is Glutathione peroxidase 1 (Homo sapiens) (UniProt P07203). Kind of assay: Primary qHTS Assay for Inhibitors of Recombinant Selenoprotein Glutathione Peroxidase 1 (GPX1) (AID 1845191). Also: nearly all actives have a fitted effect of over 65% in size. Also: potency is read from the fitted curve at half-maximal effect. A digest of the protocol: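 GPX1 10 nM, GR 100 nM, GSH 1 mM, NADPH 0.5 mM, CHP 0.5 mM (final). 30-min cpd preincubation, RT. Ex340/Em450 read t=0, t=15 min.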
A short description of assay [6]: qHTS drug screen for cell cycle checkpoint inhibitors in PARPi-resistant BRCA-mutant ovarian cancer cell lines. (AID 1963452; calls by dose curve; also: potency is read from the fitted curve at half-maximal effect). The conditions noted are these: PEO1/OlaR viability, CellTiter-Glo luminescence, 96 h; for Z-AUC: stronger effect = lower value. A digest of the protocol:
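PEO1, PEO4 and PEO1/OlaR ovarian cancer cells, 600 per well, exposed 96 h at 37C to a dilution series. Viability read by CellTiter-Glo luminescence, normalized to DMSO and empty wells; activity summarized as Z-AUC.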

The target in assay [7] is Phospholipid hydroperoxide glutathione peroxidase GPX4 (Homo sapiens) (UniProt P36969). Kind of assay: Primary qHTS Assay for Inhibitors of Recombinant Selenoprotein Glutathione Peroxidase 4 (GPX4) (AID 1845192). Also: nearly all actives have a fitted effect of over 65% in size. Also: potency is read from the fitted curve at half-maximal effect. As to activity change, negative = inhibition: series mostly up to about 50 µM; % is scaled to controls: 0 for no effect and ±100 for the full control effect. As to conditions: outcome: dose series up to 50 µM unless noted. A digest of the protocol:
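qHTS, GR-coupled: GPX4 200 nM + cpd 30 min RT → GSH 1 mM, NADPH 0.5 mM, GR 100 nM → CHP 0.5 mM start; fluor 340/450 at t0 and t15 min; no-enzyme wells as control.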

Setting [8] is: measured here: PEO1 parental Z-AUC.

Records with an inconclusive call do not appear. Calls of active or inactive are those of the source. Unless noted, calls follow the shape of the dose curve; as a rule, active = well fitted curve in the direction sought with a large enough effect; inconclusive = small, poorly fitted or top-dose-only effect, or another doubt; inactive = no such curve, though single readings can be large; an effect the other way counts as inactive or inconclusive.

Sequence of Glutathione peroxidase 1 (Homo sapiens) (P07203 whole entry, looked up): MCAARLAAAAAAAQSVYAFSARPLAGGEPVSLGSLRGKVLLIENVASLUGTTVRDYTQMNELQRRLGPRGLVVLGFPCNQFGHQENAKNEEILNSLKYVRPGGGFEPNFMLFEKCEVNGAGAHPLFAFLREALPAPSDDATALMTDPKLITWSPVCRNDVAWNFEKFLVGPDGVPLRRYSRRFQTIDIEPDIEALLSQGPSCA
Sequence of Phospholipid hydroperoxide glutathione peroxidase GPX4 (Homo sapiens) (P36969 whole entry, looked up): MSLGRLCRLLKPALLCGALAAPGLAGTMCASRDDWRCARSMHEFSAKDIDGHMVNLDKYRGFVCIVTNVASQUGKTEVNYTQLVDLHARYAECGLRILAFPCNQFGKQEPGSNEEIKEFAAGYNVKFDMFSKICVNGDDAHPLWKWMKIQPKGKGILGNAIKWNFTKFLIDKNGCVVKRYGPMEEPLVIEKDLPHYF

Consider `Cn1cc(/C=C/C(=O)c2cccc(F)c2)cc1/C=C/C(=O)NO`, for which the Potency entry in assay [1], in assay [4] and in assay [5] was “inactive” each time. The Potency in assay [2] was 14.8 µM (active); in assay [3], 18.6 µM (active). The Z-AUC in assay [6] was 0.818 (inactive); in assay [6] (setting [8]), 0.213; in assay [6] (measured here: PEO4 Z-AUC), 0.291.
As to `COC1CCC(N2C(=O)CNc3ncc(-c4ccc(C(C)(C)O)nc4)nc32)CC1` (configuration not stated), the Potency is 13.1 µM (active) in assay [1]; 3.72 µM (active) in assay [2]; 3.72 µM (active) in assay [3]; 4.59 µM (active) in assay [5]; 3.21 µM (active) in assay [7]. Also, the Z-AUC in assay [6] was 1.16 (inactive); in assay [6] (setting [8]) it was 0.788; in assay [6] (measured here: PEO4 Z-AUC), 0.864.
Consider `Cc1cc(-c2cnn3c(NCC4CC(C)(O)C4)cc(Oc4cccnc4)nc23)ccc1C(=O)NC1CC1` (configuration not stated), for which the activity change, negative = inhibition in assay [1] was -24.9% [at 5.1 µM] (inactive); in assay [7] it was -10.8% [at 4.52 µM] (inactive). Moreover, the Potency in assay [2] is 0.148 µM (active); in assay [3], 0.132 µM (active). Besides, the outcome in assay [5] was “inactive [at 4.49 µM]”. In addition, the Z-AUC in assay [6] is -0.227 (inactive); in assay [6] (setting [8]), 0.402; in assay [6] (measured here: PEO4 Z-AUC), -0.202.
With `CN1C(N)=N[C@](C)(c2cc(NC(=O)c3ccc(F)cn3)ccc2F)CS1(=O)=O`, the Potency entry in assay [1], in assay [2], in assay [3], in assay [4], in assay [5] and in assay [7] was “inactive” throughout. For the same compound, the Z-AUC in assay [6] is 1.51 (inactive); in assay [6] (setting [8]), 0.477; in assay [6] (measured here: PEO4 Z-AUC) it was 0.848.
`COC(=O)/C=C/C(=O)OC`: the Potency result in assay [1], in assay [2], in assay [3], in assay [5] and in assay [7] was “inactive” each time. Further, the Z-AUC in assay [6] was -0.0504 (inactive); in assay [6] (setting [8]), 0.852; in assay [6] (measured here: PEO4 Z-AUC), 0.675.
For `Cc1ccc(-c2ccc(C)cn2)nc1`, the Potency result in assay [1], in assay [2], in assay [3], in assay [4], in assay [5] and in assay [7] was “inactive” each time. Moreover, the results for the Z-AUC in assay [6], in assay [6] (setting [8]) and in assay [6] (measured here: PEO4 Z-AUC) were 1.52 (inactive), 0.85 and 1.74, respectively.
`COc1ccc(C(=O)N2CCN(c3ccc4c(c3)CCC(=O)N4)CC2)cc1OC`: the Potency entry in assay [1], in assay [2], in assay [3], in assay [4], in assay [5] and in assay [7] was “inactive” each time. The Z-AUC was -0.238 (inactive) in assay [6], 0.0272 in assay [6] (setting [8]) and 0.0147 in assay [6] (measured here: PEO4 Z-AUC).
For `COc1ccc2[nH]c3c(c2c1)CCN[C@]31CS[C@@H]2c3c(OC(C)=O)c(C)c4c(c3[C@H](COC1=O)N1[C@@H]2[C@H]2c3c(cc(C)c(OC)c3O)C[C@@H]([C@@H]1O)N2C)OCO4`, the Potency was 0.0535 µM (active) in assay [1], 0.0017 µM (active) in assay [2], 0.0017 µM (active) in assay [3] and 0.0317 µM (active) in assay [6]. The outcome in assay [5] is “inactive [at 9.52 µM]”. In assay [7], the activity change, negative = inhibition is -15.3% [at 9.73 µM] (inactive). The Z-AUC was -2.79 in assay [6] (setting [8]) and -2.86 in assay [6] (measured here: PEO4 Z-AUC).
